# NS1 function inh – inhibitors of influenza NS1 protein function. 270,000 compounds, 0.4% hits. Potency, µM (top dose mostly 46.1 µM), inactives show at the top dose activity, positive = more growth; calls by dose curve; note: potency is the fitted concentration of half-maximal effect; actives are rising curves; nearly all actives have a fitted effect of over 50% in size
#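 In this qHTS, NS1 from influenza A is expressed in budding yeast, where it slows growth. Cells are switched from glucose to 2% galactose medium (pH 6.0, -URA), treated with compound, and growth recovery is read at OD600.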
# Cruzain inh noDet – inhibitors of Trypanosoma cruzi cruzain without detergent; purified cruzain, Z-FR-AMC fluorescence, no detergent; Potency, µM, without a hit: max response, negative = inhibition, usual class: inhibitors; 200,000 compounds, 2.3% hits;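 note: potency is the fitted concentration of half-maximal effect; plate controls were enzyme without inhibitor for no effect and buffer without enzyme for full effect; nearly all actives have a fitted effect of over 40% in size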
# Target sequence (P25779 123-467 limits assumed): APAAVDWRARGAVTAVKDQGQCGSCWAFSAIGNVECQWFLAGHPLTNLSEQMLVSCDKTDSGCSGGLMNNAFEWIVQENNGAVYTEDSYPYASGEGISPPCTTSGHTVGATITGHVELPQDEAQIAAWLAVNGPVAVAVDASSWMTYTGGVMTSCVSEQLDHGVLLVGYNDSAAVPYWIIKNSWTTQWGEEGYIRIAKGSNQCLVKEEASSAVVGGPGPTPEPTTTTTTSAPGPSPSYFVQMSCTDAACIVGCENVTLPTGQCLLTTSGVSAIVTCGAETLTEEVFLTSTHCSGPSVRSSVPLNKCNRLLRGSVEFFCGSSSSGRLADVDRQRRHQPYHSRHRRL
#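 Purified cruzain at 1.5 nM, pre-incubated 15 min with compound at room temperature in 100 mM sodium acetate pH 5.5, 5 mM DTT, 0.00005% Triton X-100. Reaction started with 2 uM Z-FR-AMC; AMC fluorescence increase over 60 s gives rate.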
# Cruzain inh Det – inhibitors of Trypanosoma cruzi cruzain with detergent; AID 1478; P25779; Potency, µM, for the others: max response, negative = inhibition, usual class: inhibitors; purified cruzain, Z-FR-AMC fluorescence, 0.01% Triton; 200,000 compounds, 0.43% hits;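 note: potency is the fitted concentration of half-maximal effect; plate controls were neutral wells for no effect and buffer without enzyme for full effect; nearly all actives have a fitted effect of over 40% in size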
#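 15 min RT preincubation of 1.5 nM cruzain with compound, then 2 uM Z-FR-AMC added; kinetic AMC fluorescence, 60 s delta. Triton X-100 0.01%, pH 5.5.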
# Flu NS1 inh – influenza NS1 function inhibition validation; shares compounds with NS1 function inh; 1,400 tested, under 10 active; influenza NS1 function cell assay, 15-point titration; activity change, negative = inhibition, % at 32.9 µM; calls by dose curve; note: 0% is about no effect
# Flu PR8 replic – reduces influenza A/PR/8/34 replication in MDCK cells; shares compounds with NS1 function inh; MDCK infected influenza A/PR/8/34, virus titer TCID50; stronger effect = lower value; virus titer (log TCID50), log10 TCID50 at 5 µM; 95 compounds, 30% hits; AID 504647; call rule not given here
# An asterisk follows results filed as active; ? = inconclusive; / = not tested or not shown. Shown is part of a subset that was picked to be rich in hits. Unless noted, calls come from the whole dose curve; as a rule, active = well fitted curve in the direction sought with a large enough effect; inconclusive = small, poorly fitted or top-dose-only effect, or another doubt; inactive = no such curve, though single readings can be large; an effect the other way counts as inactive or inconclusive.
SMILES,NS1 function inh,Cruzain inh noDet,Cruzain inh Det,Flu NS1 inh,others
O=C(CCC1CCCC1)N1CCc2c([nH]c3ccccc23)C1c1ccc(F)cc1 (configuration not stated),/,?,2.4%,/,
Oc1c(Cl)cc(Cl)cc1Cl,/,/,-0.8%,/,
O=C(COC(=O)c1cc(-c2cccs2)nn1-c1ccccc1)Nc1ccc(Cl)c([N+](=O)[O-])c1,11.2µM*,?,-2.2%,-14.7,
CCc1ccc(CN(C(=O)c2cc(=O)c3ccc(C)cc3o2)C2CCS(=O)(=O)C2)cc1 (configuration not stated),/,34.9%,-6.4%,/,
O=C(N/N=C/C=C\c1ccccc1[N+](=O)[O-])c1ccccn1,-20.5%,4.2%,-9.4%,/,
Cc1cccc2cc(COC(=O)C3CCCCC3)c(=O)[nH]c12,7.3%,-6.4%,1.8%,/,
COc1ccc(-c2nc3cnc(N4CCOCC4)nc3n(Cc3cccs3)c2=O)cc1,/,9.6%,7.7%,/,
O=C(O)/C=C\C(=O)Nc1ccc2c(c1)-c1ccccc1C2,0.0%,-6.7%,0.5%,/,
COc1ccc(C2NC(=O)N(C)C3=C2C(=O)N(c2cccc(Cl)c2)C3)cc1 (configuration not stated),/,12.1%,-10.7%,/,
Nc1ncc(S(=O)(=O)Nc2ccc(F)cc2F)cn1,/,-6.1%,-0.6%,/,
Cc1ccc(C2CC(=O)Oc3ccc(C(C)(C)C)cc32)cc1 (configuration not stated),/,2.5%,0.8%,/,
O=c1cc(O)cc(/C=C/c2ccc(O)c(O)c2)o1,6.31µM*,-7.4%,-4.2%,38.1,
Cn1c(SCC(=O)c2ccccc2)nnc1-c1cccs1,?,/,/,-25.0,
O=C(CSc1nc2ccccc2c2nc3ccccc3n12)NCc1ccco1,2.82µM*,2.1%,-4.5%,33.5,
COc1ccc(C2CC(=O)C=C(NNS(=O)(=O)c3ccc(C)cc3)C2)cc1 (configuration not stated),3.98µM*,?,8.7%,15.4,
COc1ccc(C(C(=O)NC2CCCCC2)N(C(=O)c2sc(C)nc2C)c2ccccc2)cc1 (configuration not stated),2.3%,0.8%,-2.0%,/,
CCOC(=O)C1CCC(CN(Cc2cccc(Br)c2)S(=O)(=O)c2ccc(C)cc2)CC1 (configuration not stated),/,0.8%,3.1%,/,
Cc1noc(C)c1-c1cncnc1N(C)Cc1ccco1,/,9.2%,0.7%,/,
Cn1c(=S)c2[nH]c(SCCN3C(=O)c4ccccc4C3=O)nc2n(C)c1=O,-0.3%,7.6%,1.7%,/,
Cc1cc([N+](=O)[O-])c(C)c(Br)c1C,1.4%,4.1%,2.4%,/,
CCc1cccc(NC(=O)COc2cc(=O)n(CC)c3ccccc23)c1,/,-17.6%,2.8%,/,
COc1cc(CCN)c(OC)c(OC)c1,0.0%,8.6%,3.2%,/,
CCOc1ccc(CCNC(=O)c2ccc(CSCc3ccccc3C)o2)cc1OCC,/,?,1.6%,/,
NS(=O)(=O)c1nc(S(=O)(=O)O)c2[nH]cnc2n1,-0.7%,-1.1%,-4.0%,/,
COc1ccc(S(=O)(=O)NCC(c2ccc(N(C)C)cc2)N2CCCC2)cc1F (configuration not stated),/,5.6%,0.6%,/,
SMILES,NS1 function inh,Cruzain inh noDet,Cruzain inh Det,Flu NS1 inh,others
Cc1ccc(CNC(=O)Cc2nc3nc(C)cc(C)n3n2)cc1,4.4%,-4.8%,1.2%,/,
CN(C)S(=O)(=O)c1ccc(C(=O)Nc2nnc(Cc3ccccc3)s2)cc1,-24.1%,-24.2%,3.2%,/,
CN(c1ccccc1)S(=O)(=O)c1ccc(Cl)c(C(=O)Nc2nc3ccccc3[nH]2)c1,10µM*,?,-2.5%,38.4,
COC(=O)NC(CCc1ccccc1)C(C(=O)OC)C(=O)OC (configuration not stated),/,4.4%,0.4%,/,
COc1ccc(C(=O)Nc2ccc(OC)c(OC)c2)cc1,-9.7%,-11.7%,-3.2%,/,
COc1cccc(C2CC(c3ccccc3Cl)Nc3ncnn32)c1 (configuration not stated),-9.3%,/,/,/,
CCCn1c(SCC(=O)Nc2sc(C)c(C)c2C#N)nnc1C(C)C,8.91µM*,3.8%,-1.4%,-19.8,
COc1ccc(NC2=CC(=O)CC(c3ccccc3)C2)cc1 (configuration not stated),4.8%,/,/,/,
O=C(Cc1c(F)cccc1Cl)Nc1nc2ccccc2s1,-2.6%,/,/,/,
CCCCN(CCCNC(=O)c1cc(Nc2ccc(OC)c(OC)c2)nc2ccccc12)c1ccccc1,/,-28.2%,-3.8%,/,
O=C(CSc1nnc(Nc2ccccc2)s1)Nc1cccc(S(=O)(=O)N2CCCCC2)c1,11.2µM*,?,4.3%,?,
CCOC(=O)c1c(C)[nH]c(C)c1S(=O)(=O)NCC(=O)Nc1cccc(SC)c1,/,0.5%,-0.1%,/,
CN1CCN(c2ncc3nc(-c4cc(F)cc(F)c4)c(=O)n(C)c3n2)CC1,/,24.5%,-7.4%,/,
Cc1cc(-c2nnc(SCC(=O)Nc3nc(-c4ccc(Cl)cc4)cs3)o2)no1,1.1%,/,/,/,
O=C(NN=C1CCCCCC1)c1cn(-c2ccccc2)nc1-c1ccccc1,14.1µM*,-12.6%,-6.3%,31.5,
O=C(O)Cn1cc(/C=N/Nc2ccc([N+](=O)[O-])cn2)c2ccccc21,-2.0%,/,/,/,
O=C(OCC1CCCO1)c1ccc2c(c1)N(Cc1ccccc1Cl)C(=O)c1ccccc1S2(=O)=O (configuration not stated),/,-29.3%,1.2%,/,
CCC1c2ccc(C)n2CCN1C(=O)Nc1ccccc1OC (configuration not stated),15.8µM*,-5.0%,-1.0%,2.9,
COc1ccc(C(=O)n2nc(-c3ccco3)nc2NCc2cccs2)cc1,/,-4.7%,-7.9%,/,
CCN(CC)C(=O)CSc1nc2ccccc2c(=O)n1-c1cccc(OC)c1,-1.6%,-1.3%,-2.2%,/,
O=C(COC(=O)c1cccc2ccccc12)Nc1ncc(C(F)(F)F)cc1Cl,4.47µM*,-3.3%,-7.8%,8.5,

# Compound activity from PubChem.
